The text below walks through data of PubChem BioAssay (NCATS).

Values joined by “and” are separate entries in the source; they are usually repeats but may differ in a detail not shown here. Identical values can stand only once. Records with an inconclusive call do not appear. A number with no mark means an inactive call. Active and inactive are the calls of the source. Calls follow the shape of the dose curve; as a rule, active = well fitted curve in the direction sought with a large enough effect; inconclusive = small, poorly fitted or top-dose-only effect, or another doubt; inactive = no such curve, though single readings can be large; an effect the other way counts as inactive or inconclusive.

One assay can be described thus: Quantitative highthroughput screen to assess conditional lethalithy of NOMO1 cells grown in RPMI1640 with dialyzed fetal bovine serum (RPMI+ds) (AID 1963877).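 Also: 100% = DMSO control wells and 0% = empty wells; nearly all actives have a fitted effect of over 30% in size.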 The note with it: NOMO1 in RPMI+dialyzed FBS viability, ATP luminescence, 48 h; series mostly up to 45.8 µM. The gist of the method:
(§1)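 Each medium arm—HPLM with 10% dialyzed FBS, or RPMI1640 with 5 mM glucose and 10% untreated or dialyzed FBS—was screened against an 11-point, 3-fold compound titration for 48 h at 37 °C, with CellTiter-Glo luminescence as endpoint.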
As to `CC(=O)Nc1ccc(OC[C@](C)(O)C(=O)Nc2ccc([N+](=O)[O-])c(C(F)(F)F)c2)cc1`, the Potency entry was “inactive”.
Same read-out and setting: the entry for `O=C(Oc1ccc([N+](=O)[O-])cc1)N1CCC(C(O)(c2ccc3c(c2)OCO3)c2ccc3c(c2)OCO3)CC1` is “inactive”.
As for `C[C@](O)(COc1ccc(C#N)cc1)C(=O)Nc1ccc(C#N)c(C(F)(F)F)c1`, the Potency result was “inactive”.

The next assay is described as follows: Quantitative highthroughput screen to assess conditional lethalithy of NOMO1 cells grown in Human Plasma-Like Medium with dialyzed fetal bovine serum (HPLM+ds) (AID 1963878).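 Also: 100% = DMSO wells and 0% = empty wells on each plate; nearly all actives have a fitted effect of over 35% in size.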 The note with it: NOMO1 AML cells in HPLM+ds, CellTiter-Glo viability, 48 h; series mostly up to 45.8 µM. The gist of the method:
as §1
On to `CN1CCN(C(=O)O[C@H]2c3nccnc3C(=O)N2c2ccc(Cl)cn2)CC1`, for which the Potency entry is “inactive”.
Consider `CC(=O)Nc1ccc(OC[C@](C)(O)C(=O)Nc2ccc([N+](=O)[O-])c(C(F)(F)F)c2)cc1`, for which the Potency result was “inactive”.
On to `O=C(O)CNC(=O)c1c(O)c2ccccc2n(Cc2ccccc2)c1=O`, for which the Potency result is “inactive”.

A short description of a further assay: Quantitative highthroughput screen to assess conditional lethalithy of P12 Ichikawa cells grown in Human Plasma-Like Medium with dialyzed fetal bovine serum (HPLM+ds) (AID 1963879). Also: nearly all actives have a fitted effect of over 35% in size. Also: potency is read from the fitted curve at half-maximal effect. Conditions: ATP luminescence, 48 h; Potency: viability; series mostly up to 45.8 µM. An outline of the steps:
as §1
As for `CN1CCN(C(=O)O[C@H]2c3nccnc3C(=O)N2c2ccc(Cl)cn2)CC1`, the Potency result is “inactive”.
With `CC(=O)Nc1ccc(OC[C@](C)(O)C(=O)Nc2ccc([N+](=O)[O-])c(C(F)(F)F)c2)cc1`, the Potency entry is “inactive”.
On the same count and under the same terms, next, `O=C(Oc1ccc([N+](=O)[O-])cc1)N1CCC(C(O)(c2ccc3c(c2)OCO3)c2ccc3c(c2)OCO3)CC1`: 14.8 µM (active).

The nature of the next assay: Quantitative highthroughput screen to assess conditional lethalithy of SEM cells grown in RPMI1640 with unreated serum (RPMI+s) (AID 1963883). Also: nearly all actives have a fitted effect of over 35% in size. Also: potency is read from the fitted curve at half-maximal effect.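 As to viability: 100% = DMSO wells and 0% = empty wells without cells.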 Conditions: SEM B-ALL cells, CellTiter-Glo viability, 48 h; series mostly up to 45.8 µM. An outline of the steps:
as §1
Take `O=C(Oc1ccc([N+](=O)[O-])cc1)N1CCC(C(O)(c2ccc3c(c2)OCO3)c2ccc3c(c2)OCO3)CC1`: the Potency entry was “inactive”.
Turning to `O=P1(NCCCl)OCCCN1CCCl` (stereo not drawn), the Potency is 14.8 µM (active).
Turning to `O=C(O)CNC(=O)c1c(O)c2ccccc2n(Cc2ccccc2)c1=O`, the Potency entry was “inactive”.

A short description of a further assay: Cellular viability qHTS for adrenocortical cancer (ACC) cell line SW-13 (AID 1963989). Also: nearly all actives have a fitted effect of over 65% in size. Also: potency is read from the fitted curve at half-maximal effect.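 As to activity (max response): cells grown in serum-free medium with ITS supplement; % is scaled to controls: 0 for no effect and ±100 for the full control effect.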 Conditions: SW-13 ACC cells viability, CellTiter-Glo, 48 h; activity (max response): active compounds read low. The gist of the method: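 Here, serum-free SW-13 cultures were dosed up to 46 uM. Following 48 h, ATP-dependent luminescence (CellTiter-Glo) reported viable cells, and logistic modeling produced IC50 values.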
For `O=c1[nH]c2cc(Cl)ccc2n1C1CCNCC1`, the activity (max response) was 8.8%.
`CC(C)[C@]12O[C@H]1[C@@H]1O[C@]13[C@]1(O[C@H]1C[C@H]1C4=C(CC[C@@]13C)C(=O)OC4)[C@@H]2O`: the Potency was 0.251 µM (active).
Regarding `CN1CCN(C(=O)O[C@H]2c3nccnc3C(=O)N2c2ccc(Cl)cn2)CC1`, the activity (max response) is 9.33%.
`COP(=S)(OC)Oc1ccc(S(N)(=O)=O)cc1`: the activity (max response) is 5.57%.
Turning to `C[C@@H]1O[C@@H](O[C@@H]2C=C3CC[C@@H]4[C@H](CC[C@]5(C)[C@@H](c6ccc(=O)oc6)CC[C@]45O)[C@@]3(C)CC2)[C@H](O)[C@H](O)[C@H]1O`, the Potency was 11.2 nM (active) and 7.3 nM (active).
Consider `C=CCN1CC[C@]23CCCC[C@H]2[C@H]1Cc1ccc(O)cc13`, for which the activity (max response) was -5.85%.
On to `CCOC(=O)c1ncn2c1CN(C)C(=O)c1c(I)cccc1-2`, for which the activity (max response) was -2.47%.
In the case of `O=C(Oc1ccc([N+](=O)[O-])cc1)N1CCC(C(O)(c2ccc3c(c2)OCO3)c2ccc3c(c2)OCO3)CC1`, the activity (max response) was 5.03%.
For `NC(=O)CN1CCCC1=O`, the activity (max response) is 11.9%.
As for `C#C[C@]1(O)C=C[C@H]2[C@@H]3CCC4=CC(=O)CC[C@@H]4[C@H]3CC[C@@]21CC`, the activity (max response) is -4.27% and 2.85%.
For `OCCCBr`, the activity (max response) was 0.205%.
For the compound `CCOC(=O)CC(SP(=S)(OC)OC)C(=O)OCC` (stereo not drawn), the activity (max response) was 13.7% and 6.35%.
Consider `C[C@](O)(COc1ccc(C#N)cc1)C(=O)Nc1ccc(C#N)c(C(F)(F)F)c1`, for which the Potency is 22.4 µM (active).
`COc1ccc(CN2CCNCC2)c(OC)c1OC`: the activity (max response) was 10.4%.
For the compound `CC(=O)[C@H]1CC[C@H]2[C@@H]3CC[C@H]4C[C@](C)(O)CC[C@]4(C)[C@H]3CC[C@]12C`, the activity (max response) is 7.79%.
Consider `Nc1ccc(Cl)cc1C(=O)c1ccccc1F`, for which the activity (max response) is -12.6%.
Turning to `CN1[C@H]2CC(O)C[C@H]1[C@H]1O[C@H]12` (stereo partly drawn), the activity (max response) is 10.2%.
As to `O=P1(NCCCl)OCCCN1CCCl` (stereo not drawn), the activity (max response) is 17.4% and 1.23%.
Still for that read-out and setting: next, `NN=C(N)N`: 12.8%; `O=C(O)CNC(=O)c1c(O)c2ccccc2n(Cc2ccccc2)c1=O`: 3.51%; `CCCCC1C(=O)NC(=O)N(C2CCCCC2)C1=O` (stereo not drawn): -4.2%.
In the case of `CC1(C)CC[C@]2(NC(=O)C(C)(F)F)CC[C@]3(C)[C@H](C(=O)C=C4[C@@]5(C)C=C(C#N)C(=O)C(C)(C)[C@@H]5CC[C@]43C)[C@@H]2C1`, the Potency is 4.47 µM (active).

A further assay is described as follows: Cellular viability qHTS for adrenocortical cancer (ACC) cell line NCI-H295R (AID 1963990). Also: nearly all actives have a fitted effect of over 60% in size. Also: potency is read from the fitted curve at half-maximal effect. The note with it: CellTiter-Glo ATP luminescence, 48 h; series mostly up to 46.1 µM. An outline of the steps: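 Viability of NCI-H295R after 48 h of treatment (final up to 46 uM) measured through cellular ATP luminescence.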
With `O=c1[nH]c2cc(Cl)ccc2n1C1CCNCC1`, the Potency entry was “inactive”.
The same measure, in the same setting: the figure for `CC(C)[C@]12O[C@H]1[C@@H]1O[C@]13[C@]1(O[C@H]1C[C@H]1C4=C(CC[C@@]13C)C(=O)OC4)[C@@H]2O` is 0.316 µM (active).
The same measure, in the same setting: the entry for `CN1CCN(C(=O)O[C@H]2c3nccnc3C(=O)N2c2ccc(Cl)cn2)CC1` is “inactive”.
For the compound `C[C@@H]1O[C@@H](O[C@@H]2C=C3CC[C@@H]4[C@H](CC[C@]5(C)[C@@H](c6ccc(=O)oc6)CC[C@]45O)[C@@]3(C)CC2)[C@H](O)[C@H](O)[C@H]1O`, the Potency was 11.2 nM (active) and 7.3 nM (active).
On the same count and under the same terms, the entry for `CC(=O)Nc1ccc(OC[C@](C)(O)C(=O)Nc2ccc([N+](=O)[O-])c(C(F)(F)F)c2)cc1` is “inactive”; for `C/C(=C\c1csc(C)n1)[C@@H]1C[C@@H]2O[C@@H]2CCC[C@H](C)[C@H](O)[C@@H](C)C(=O)C(C)(C)[C@@H](O)CC(=O)O1` it is 0.0224 µM (active).
For `C/C1=C/C[C@@H](/C(C)=C/c2csc(C)n2)OC(=O)C[C@H](O)C(C)(C)C(=O)[C@H](C)[C@@H](O)[C@@H](C)CCC1`, the Potency is 0.0224 µM (active).
Consider `C[N+]1(CCF)[C@@H]2CC[C@H]1CC(OC(=O)C(O)(c1ccccc1)c1ccccc1)C2` (stereo partly drawn), for which the Potency result is “inactive”.
Take `C=CCN1CC[C@]23CCCC[C@H]2[C@H]1Cc1ccc(O)cc13`: the Potency entry is “inactive”.
For the compound `O=C(NC(=O)c1c(F)cccc1F)Nc1cc(Cl)c(OC(F)(F)C(F)C(F)(F)F)cc1Cl` (stereo not drawn), the Potency result is “inactive”.
In the case of `CCOC(=O)c1ncn2c1CN(C)C(=O)c1c(I)cccc1-2`, the Potency entry is “inactive”.
In the case of `CO[C@H]1CCC(O[C@H]2C[C@H]([C@]3(C)CC[C@]4(C[C@H](O)[C@@H](C)[C@@H]([C@@H](C)/C=C(\C)C(=O)[C@H](C)C[C@H](C)C(=O)O)O4)O3)O[C@]3(O[C@@H]([C@H]4O[C@@](O)(CO)[C@H](C)C[C@@H]4C)C[C@@H]3C)[C@@H]2C)O[C@@H]1C` (stereo partly drawn), the Potency is 1.12 µM (active).
On the same count and under the same terms, next, `COc1ccc(Cc2nccc3cc(OC)c(OC)cc23)cc1OC`: “inactive”.
Turning to `O=C(Oc1ccc([N+](=O)[O-])cc1)N1CCC(C(O)(c2ccc3c(c2)OCO3)c2ccc3c(c2)OCO3)CC1`, the Potency result was “inactive”.
For `C[C@]12CC[C@@H]3c4ccc(OC(=O)N(CCCl)CCCl)cc4CC[C@H]3[C@@H]1CC[C@@H]2O`, the Potency result is “inactive”.
Consider `OCCCBr`, for which the Potency entry is “inactive”.
As to `CCOC(=O)CC(SP(=S)(OC)OC)C(=O)OCC` (stereo not drawn), the Potency result was “inactive”.
Turning to `C/C=C(\C)C(=O)N[C@@H](c1ccccc1)[C@@H](O)C(=O)O[C@H]1C[C@@]2(O)[C@@H](OC(=O)c3ccccc3)[C@@H]3[C@]4(OC(C)=O)CO[C@@H]4C[C@H](O)[C@@]3(C)C(=O)[C@H](OC(C)=O)C(=C1C)C2(C)C`, the Potency is 0.891 µM (active).
For the compound `C/C(=C\c1csc(C)n1)[C@@H]1C[C@@H]2O[C@]2(C)CCC[C@H](C)[C@H](O)[C@@H](C)C(=O)C(C)(C)[C@@H](O)CC(=O)O1`, the Potency is 0.0282 µM (active).
Same read-out and setting: the figure for `C[C@](O)(COc1ccc(C#N)cc1)C(=O)Nc1ccc(C#N)c(C(F)(F)F)c1` is 17.8 µM (active).
As to `O=C(NCCCNc1nc(Nc2ccc(N3CCOCC3)cc2)ncc1C1CC1)C1CCC1`, the Potency entry is “inactive”.
Same read-out and setting: the entry for `COc1ccc(CN2CCNCC2)c(OC)c1OC` is “inactive”; for `CO/C=C(/C(=O)OC)c1ccccc1Oc1cc(Oc2ccccc2C#N)ncn1` it is 7.94 µM (active).
The same measure, in the same setting: the entry for `CC(=O)[C@H]1CC[C@H]2[C@@H]3CC[C@H]4C[C@](C)(O)CC[C@]4(C)[C@H]3CC[C@]12C` is “inactive”; for `CN1[C@H]2CC(O)C[C@H]1[C@H]1O[C@H]12` (stereo partly drawn) it is “inactive”.
For the compound `O=P1(NCCCl)OCCCN1CCCl` (stereo not drawn), the Potency entry was “inactive”.
Consider `Clc1ccc(CCC(Cn2ccnc2)Sc2c(Cl)cccc2Cl)cc1` (stereo not drawn), for which the Potency was 20.6 µM (active) and 35.5 µM (active).
Same read-out and setting: next, `c1ccc2c(c1)Sc1ccccc1N2CC1CN2CCC1CC2` (stereo not drawn): 16.4 µM (active); `NN=C(N)N`: “inactive”.
On to `Cc1nnc2n1-c1sc(CCc3ccc(CC(C)C)cc3)cc1C(c1ccccc1Cl)=NC2C` (stereo not drawn), for which the Potency is 8.2 µM (active).
`CCCCC1C(=O)NC(=O)N(C2CCCCC2)C1=O` (stereo not drawn): the Potency result is “inactive”.
Turning to `CCO[C@H]1O[C@@H]2OC3(C)CC[C@H]4[C@H](C)CC[C@@H]([C@H]1C)[C@@]24OO3`, the Potency entry is “inactive”.
For the compound `Nc1ccc(Cl)cc1`, the Potency result was “inactive”.
With `CC1(C)CC[C@]2(NC(=O)C(C)(F)F)CC[C@]3(C)[C@H](C(=O)C=C4[C@@]5(C)C=C(C#N)C(=O)C(C)(C)[C@@H]5CC[C@]43C)[C@@H]2C1`, the Potency was 3.98 µM (active).
